Source: PubChem BioAssay (National Center for Advancing Translational Sciences (NCATS))
Sampled rows, rich in hits. Any-hit rate of the full collection: about 1.2%.
CCT modulator = changes cytosolic chaperonin activity; purified chaperonin ATPase assay, HTRF ADP detection, 30 min; AID 651819; activity change, % (test concentration not listed), hits read low; 360,000 compounds, 0.3% hits; in the data active = activity change below about -30%
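Enzyme 40 or 20 nM (batch-dependent) in Tris pH 7.4/KCl/MgCl2/DTT; cpd 76 uM single point; ATP 10 uM; 30 min 37 °C; Transcreener ADP HTRF detection, 30 min RT; ratio 665/615.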
RXFP1 antagonist = RXFP1 (human) relaxin receptor antagonism | Q9HBX9 | HEK293-RXFP1, relaxin-stimulated cAMP HTRF, 30 min; stronger effect = lower value | activity change, negative = inhibition, % at 57.5 µM | 350,000 compounds, 0.59% hits;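 active = activity change of -60% or lower, but not beyond a set lower limit; inconclusive = change between -60% and -40%, or beyond the set limit; inactive = change above -40%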
Target sequence (Q9HBX9 whole entry, looked up): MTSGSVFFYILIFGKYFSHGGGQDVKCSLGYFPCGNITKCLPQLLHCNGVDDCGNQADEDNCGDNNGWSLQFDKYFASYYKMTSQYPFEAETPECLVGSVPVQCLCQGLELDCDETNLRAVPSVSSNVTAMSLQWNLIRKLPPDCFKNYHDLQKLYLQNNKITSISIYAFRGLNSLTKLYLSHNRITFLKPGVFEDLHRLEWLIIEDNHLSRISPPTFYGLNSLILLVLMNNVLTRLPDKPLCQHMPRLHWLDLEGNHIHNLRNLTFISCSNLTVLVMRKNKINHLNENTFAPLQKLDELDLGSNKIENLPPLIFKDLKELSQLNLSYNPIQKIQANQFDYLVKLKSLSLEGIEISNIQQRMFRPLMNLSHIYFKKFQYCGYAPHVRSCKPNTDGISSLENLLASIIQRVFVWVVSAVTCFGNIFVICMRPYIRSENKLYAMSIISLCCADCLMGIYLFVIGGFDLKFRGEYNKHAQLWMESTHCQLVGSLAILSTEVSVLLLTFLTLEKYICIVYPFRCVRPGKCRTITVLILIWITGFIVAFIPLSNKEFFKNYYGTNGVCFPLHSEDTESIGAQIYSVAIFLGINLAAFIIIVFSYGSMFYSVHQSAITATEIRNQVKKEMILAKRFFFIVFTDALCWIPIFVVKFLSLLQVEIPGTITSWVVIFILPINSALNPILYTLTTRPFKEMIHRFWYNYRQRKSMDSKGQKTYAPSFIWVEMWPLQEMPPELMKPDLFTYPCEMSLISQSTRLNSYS
RXFP1 ag = activates the human relaxin receptor RXFP1; Q9HBX9; HEK293T-RXFP1 cAMP TR-FRET, 30 min; response scale: percent of porcine relaxin response, buffer zero; Potency, µM (top dose mostly 57.5 µM), most hits filed as activators; 370,000 compounds, 0.3% hits; note: nearly all actives have a fitted effect of over 60% in size
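cAMP rise read by TR-FRET after 30 min, 37C compound exposure (up to 58 uM) in RXFP1-transfected HEK293 cells with Ro 20174 present. EC50 from Hill-equation fits, with 29 nM porcine relaxin as 100% and buffer as basal.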
gsp antagonist = antagonizes gsp, the McCune-Albright syndrome mutation; gsp-mutant cells, cAMP HTRF, 30 min; Potency, µM (titrated, usually from 76.9 µM), usual class: inhibitors; 340,000 compounds, 0.4% hits; AID 624288; calls by dose curve; cell line not stated here;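 note: intracellular cAMP measured with PDE inhibitor Ro 20-1724 present during compound exposure; nearly all actives have a fitted effect of over 65% in size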
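G418-selected cells were plated in DMEM/10% FBS for 16-24 h at 37C, then treated with compounds plus the PDE inhibitor […] (300 uM solution added) for 30 min at 37C. Intracellular cAMP was measured by HTRF after 30 min lysis at room temperature.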
gsp agonist = gsp mutant agonism. Potency, µM (series often up to 76.9 µM), usual class: activators. gsp mutant cells, cAMP HTRF, 30 min. 340,000 compounds, 0.13% hits; active = well fitted activation curve with a large enough effect; inconclusive = small, poorly fitted or top-dose-only effect, or another doubt; inactive = no such curve, though single readings can be large or run the other way; cell line not stated here;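 note: phosphodiesterase inhibitor Ro 20-1724 added with compounds to block cAMP breakdown; nearly all actives have a fitted effect of over 60% in size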
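Cells in DMEM/10% FBS with G418 were pretreated with compounds in DMSO plus […] (300 uM stock) for 30 min at 37C. cAMP was measured by HTRF (cAMP-d2 plus anti-cAMP antibody-K) after 30 min at room temperature.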
Mm-Cpn inhibitor = M. maripaludis TRiC chaperonin inhibition. purified Mm-Cpn ATPase, ADP Transcreener TR-FRET. Potency, µM (series often up to 76.9 µM), hits mostly inhibitors. 330,000 compounds, 0.031% hits. AID 504842; note: nearly all actives have a fitted effect of over 80% in size
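Inhibition of chaperonin ATP hydrolysis is measured as reduced ADP production, detected by competitive TR-FRET in which signal falls with ADP. Final enzyme 25 nM and ATP 10 uM, reacted 30 min at 37°C.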
Numbers stand for hits; - = inactive; ? = inconclusive; . = no result given; [ ] = remark or other dose. Unless noted, calls come from the whole dose curve; as a rule, active = well fitted curve in the direction sought with a large enough effect; inconclusive = small, poorly fitted or top-dose-only effect, or another doubt; inactive = no such curve, though single readings can be large; an effect the other way counts as inactive or inconclusive.

SMILES | CCT modulator | RXFP1 antagonist | RXFP1 ag | gsp antagonist | gsp agonist | Mm-Cpn inhibitor
COc1ccccc1NC(=O)CSc1nc2ccccc2c(=O)n1CCC(=O)NC1CCCCC1 | . | - | - | . | . | .
CCN(CC)CCCNC(=O)c1nn(-c2cccc(OC)c2)c(=O)c2ccccc12 | -75.6 | - | - | - | ? | -
O=C(NC(NC(=S)Nc1ccccc1Cl)C(Cl)(Cl)Cl)c1cccc(Cl)c1 (stereo not given) | - | - | - | ? | - | -
CCc1ccc(-c2nc(CS(=O)CC(=O)NCCc3ccc(Cl)cc3)c(C)o2)cc1 (stereo not given) | . | - | - | . | . | .
COc1ccc(-c2c3c(=O)n(C)c(=O)n(C)c3c3c(-c4ccccc4)nc4ccccc4n23)cc1 | . | - | - | . | . | .
O=C(CSc1ncc(-c2ccccc2)nn1)NCc1ccco1 | -92 | - | - | - | ? | -
COc1ccc(OC)c(C2c3c(oc4ccc(C)cc4c3=O)C(=O)N2CCCN(C)C)c1 (stereo not given) | . | - | - | . | . | .
CC(C)CC(C)c1cc(N)nc2nc3ccccc3n12 (stereo not given) | - | -61 | - | - | -[15.4 µM] | -
COc1ccc(OC)c(-c2cc(C3CCN(c4cc(Cl)nc(N)n4)CC3)[nH]n2)c1 | - | - | - | 35.5µM | - | -
Cc1nc2nc(C)c(CCC(=O)N3CCN(c4ccccn4)CC3)c(C)n2n1 | - | - | - | - | ? | -
CCc1ccccc1NC(=O)c1cnc(N2CCCCC2)c2ccccc12 | . | - | - | . | . | .
CC(C)OC(=O)CNc1n[nH]c(=S)[nH]c1=O | - | - | 5µM | . | -[15.4 µM] | ?
COc1ccc(-c2nc3scc(CCNS(=O)(=O)c4cccc(C(C)=O)c4)n3n2)cc1 | . | - | - | . | . | .
CCCCc1ccc(NC(=S)N2CCN(c3ncccn3)CC2)cc1 | - | - | - | - | -[15.4 µM] | -
Cc1nc2ccccn2c1/C(O)=C1\C(=O)C(=O)N(CCCn2ccnc2)C1c1ccncc1 (stereo not given) | - | - | - | - | 18µM | -
CCOc1ccccc1CNC(=O)CCc1cn(Cc2ccc(Cl)cc2)c2ccccc12 | . | - | - | . | . | .
CCN(CC)C(=O)c1cnn(-c2ccccc2)c1NC(=O)c1ccco1 | - | - | - | - | - | -
CC/C=C(/C(=O)N[C@@H]1C(=O)N2C(C(=O)OCOC(=O)C(C)(C)C)=C(COC(N)=O)CS[C@H]12)c1csc(N)n1 | . | - | . | . | . | .
Cc1cccc(OCC(=O)N2CCN(c3nnc(-c4ccccc4)c4ccccc34)CC2)c1 | - | - | - | ? | - | -
COc1ccc(-c2nnc(SCC(=O)NC(C)c3ccccc3)o2)cc1 (stereo not given) | -50 | - | - | - | - | -
Cc1ccc(OCCn2cc(C(=O)C3CCCCC3)c3ccccc32)cc1 | . | - | - | . | . | .
O=C(N/C(=C\c1ccccc1)C(=O)N1CCOCC1)c1ccc(Br)o1 | - | -70 | - | - | ? | -
COc1cccc(-c2nnc(SC(C(=O)c3c[nH]c4ccccc34)c3ccccc3)n2C)c1 (stereo not given) | - | -77 | - | ? | -[15.4 µM] | -
O=C(C1CCC1)N1CCN(c2ccnc3cc(Cl)ccc23)CC1 | - | - | - | - | - | -
CC(=O)c1ccc(N2CCN(C(=O)CCCCn3c(=O)[nH]c4ccccc4c3=O)CC2)cc1 | . | - | - | . | . | .
SMILES | CCT modulator | RXFP1 antagonist | RXFP1 ag | gsp antagonist | gsp agonist | Mm-Cpn inhibitor
N#C/C(N=Nc1ccccc1O)=N\Nc1ccccc1O | - | . | - | 35µM | . | -
O=C(O)CCN1C(=O)c2ccc(NC(=O)Cc3ccc(Cl)cc3)cc2C1=O | -32 | - | - | - | - | -
CCOc1ccc(-c2nnc(Nc3ccc(OC)c(C(=O)N4CCCCC4)c3)c3ccccc23)cc1 | - | - | - | 35µM | - | -
CC(C)c1ccccc1NC(=O)c1ccccc1NC(=O)C1CCCCC1 | - | - | - | - | - | -
O=C(Nc1nc2n(n1)C(c1ccccc1)C=C(c1ccccc1)N2)c1ccc(Cl)c([N+](=O)[O-])c1 (stereo not given) | . | - | - | . | . | .
COc1ccc(OC)c(NC(=O)c2nc(S(=O)(=O)Cc3ccc(F)cc3)ncc2Cl)c1 | . | -107 | - | . | . | .
CC(=O)Nc1cc(C(=O)N2CCCC2)ccc1Sc1ccc(Cl)cc1 | - | - | - | 11µM | - | -
CN1CCN(N)CC1 | . | - | . | . | . | .
CCOC(=O)Cn1c(=NC(=O)c2nc3ccccc3s2)sc2cc(S(N)(=O)=O)ccc21 | - | - | - | 10µM | -[15.4 µM] | -
Cc1ccc(C)c(N2CCN(C(=O)C34CC5CC(C3)CC(n3nnc(C)n3)(C5)C4)CC2)c1 | - | ? | - | 40µM | -[15.4 µM] | -
Cc1nc2c(c(C)nn2C(C)(C)C)c(C)c1CCC(=O)Nc1ccc(Br)cc1Br | . | . | - | . | . | .
Cc1c(C(=O)N(C)C)sc(NC(=O)c2cc([N+](=O)[O-])cc([N+](=O)[O-])c2)c1C#N | - | - | - | 39.8µM | - | -
COc1ccccc1NS(=O)(=O)c1cn(C)cn1 | -53 | - | - | - | - | -
COc1ccc(S(=O)(=O)N2CCCCCC2)cc1C(=O)N(C)CC(=O)Nc1ccc(F)cc1 | - | - | - | - | -[15.4 µM] | -
COc1cc(COC(=O)c2cnc(C)cn2)c(OC)cc1Br | -51.6 | - | - | - | -[15.4 µM] | -
CC(=O)c1ccc(N2CCN(c3ccccc3O)CC2)c([N+](=O)[O-])c1 | - | - | - | 32µM | -[15.4 µM] | -
Cc1c(CCC(=O)O)c(=O)oc2c(C)c3occ(-c4ccc(Cl)cc4)c3cc12 | - | - | - | 31.6µM | -[15.4 µM] | -
CN(Cc1ccccc1)C(=O)CSc1nc(-c2ccc(F)cc2)cc(C(F)(F)F)n1 | . | . | - | . | . | .
